ATXN viability = Viability Counterscreen for Primary qHTS for Inhibitors of ATXN expression; S2 cells (HEK-293 line with an ATXN2-luciferase reporter) viability, CellTiter-Fluor protease fluorescence, 24 h; Potency, µM (top dose mostly 56.7 µM), most hits filed as cytotoxic; actives 0.49% (n = 400,000); AID 651635, 2014; note: potency is the fitted concentration of half-maximal effect; nearly all actives have a fitted effect of over 40% in size
IL1B secr inh = qHTS for Inhibitors of Inflammasome Signaling: IL-1-beta AlphaLISA Primary Screen | THP-1 LPS/ATP IL-1B secretion, AlphaLISA, 16 h; active compounds read low | activity change, % at 57.5 µM | actives 4.7% (n = 360,000) | AID 743279, 2014; in the data active = activity change below about -50%; inconclusive = mostly about -30% to -49%; note: % is set by controls: 0 for no effect and ±100 for the full control effect
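Secreted IL-1B measured by AlphaLISA bead assay after 16 h compound exposure of THP-1 cells; compounds (final up to 57.5 uM) added 1 h before LPS (250 ng/mL) and ATP (1.25 mM) stimulation; lower signal means less secretion.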
TGFb inhibitor = qHTS for Inhibitors of TGF-b | actives 1.2% (n = 410,000) | Potency, µM (series often up to 46.1 µM), inactives show at the top dose activity, negative = inhibition, usual class: inhibitors | HepG2 CAGA-GFP TGF-b/SMAD3 reporter, GFP fluorescence, 18 h; TGF-beta stimulated, 500 pg/mL final; note: potency is the fitted concentration of half-maximal effect; % is set by controls: 0 for no effect and ±100 for the full control effect; nearly all actives have a fitted effect of over 65% in size
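Inhibition was scored as loss of TGF-beta-induced (500 pg/mL final, 18 hours, 37 degrees C) GFP in HEPG2 cells carrying a CAGA-GFP reporter, in DMEM with 1% FBS. Well GFP was summed per cell; Activity was normalised to unstimulated and stimulated DMSO wells, then concentration-response fitting.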
ATXN2 expr inh = Primary qHTS for Inhibitors of ATXN expression; HEK-293 ATXN2-luciferase reporter, luminescence, 24 h; Potency, µM (doses to about 57 µM), inactives show at the highest dose activity change, negative = inhibition, actives largely listed as inhibitors; actives 0.72% (n = 360,000); AID 1745845, 2022; note: potency is the fitted concentration of half-maximal effect; % is set by controls: 0 for no effect and ±100 for the full control effect; nearly all actives have a fitted effect of over 55% in size
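ATXN2-luciferase reporter cells (luciferase flanked by upstream and downstream ATXN2 gene portions) were treated 24 h at 37 °C with compounds at up to 57 uM. SteadyGlo luminescence gave expression; GF-AFC fluorescence gave viability.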
HepG2 viability = qHTS for Inhibitors of TGF-b: Cytotox Counterscreen | HepG2 CAGA-GFP viability, ATP luminescence, 18 h | Potency, µM (doses to about 46.1 µM), without a hit: top-dose activity change, negative = cytotoxicity, most hits filed as cytotoxic | actives 0.76% (n = 410,000); note: potency is the fitted concentration of half-maximal effect
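HepG2 CAGA-GFP cells (1000/well, DMEM with 1% FBS) received compound, then TGF-beta at 500 pg/mL final, and were incubated 18 hours at 37 degrees C. Viability was read by CellTiter-Glo luminescence. Media-only wells were set as complete cell-killing and DMSO as no toxicity.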
Numbers without * were called inactive; i = inactive; ? = inconclusive; · = not tested or not shown; [ ] = remark or other dose. Sampled rows, rich in hits. Any-hit rate of the full collection: about 5.7%. Unless noted, calls come from the whole dose curve; as a rule, active = well fitted curve in the direction sought with a large enough effect; inconclusive = small, poorly fitted or top-dose-only effect, or another doubt; inactive = no such curve, though single readings can be large; an effect the other way counts as inactive or inconclusive.

SMILES	ATXN viability	IL1B secr inh	TGFb inhibitor	ATXN2 expr inh	HepG2 viability
Oc1ccc2ccccc2c1CNc1ccccc1	i	-29	-17%	31%	-23%
O=c1c(Cl)c(Cl)cnn1Cc1ccc(F)cc1	·	-99*	?	?	-95%
Cc1cc(C)n(Cc2ccc(C(=O)Nc3ccc(Br)cc3C)o2)n1	i	-60*	0%	-6%	-3%
Clc1ccc(C2=NNC(=NCc3ccc4c(c3)OCO4)SC2)cc1	?	?	16µM*	3%	-33%
Cc1ccc(C)c(N2CCN(C(=O)c3cc4ccc5cccnc5c4[nH]3)CC2)c1	·	·	16µM*	·	-23%
Cc1ccc(NC(=O)CSc2nc3ccccc3c(=O)n2CCCN2CCCCC2)cc1Cl	?	-87*	?	?	14µM*
Cc1ccc(C(=O)c2cn(Cc3ccccc3F)c3cc4c(cc3c2=O)OCO4)cc1	i	·	-19%	-3%	-4%
COc1ccc(S(=O)(=O)N2CCC(N3CCN(Cc4ccc(F)cc4)C(=O)C3=O)CC2)cc1	i	·	-7%	-1%	-18%
O=C1CCCc2c1[nH]c1ccc(CN3CCCCC3)cc21	i	-52*	-5%	70%	-28%
Cc1ccc(C)c(CSc2ccc3nnc(-c4ccccn4)n3n2)c1	i	-70*	?	-31%	5%
O=C(C[n+]1c(Cl)ccc2ccccc21)c1ccc2ccccc2c1	·	·	28%	·	-9%
Cc1ccc2nc(C)cc(N/N=C/c3ccccc3O)c2c1	i	-18	-13%	·	-27%
Cc1cc(C)n(-c2nc(NCCN(C)C)c3c4c(sc3n2)CCCC4)n1	22µM*	-98*	?	14µM*	4.5µM*
Cn1cccc1/C=C1\SC(=Nc2cccc(O)c2)NC1=O	16µM*	30	?	·	-12%
CCc1ccc(NC(=O)CC2C(=O)N(c3ccc(Cl)cc3)C(=O)N2Cc2cccs2)cc1 (centres undefined)	·	·	?	·	-37%
Cc1cccc(CNC(=O)CCCn2c(=O)c3cccn3c3ccc(F)cc32)c1	·	·	-18%	·	4%
Cc1ccc(C)c(-c2ccc(=O)n(Cc3cccc(Br)c3)n2)c1	i	-98*	?	-28%	-47%
CC(C)c1ccccc1OCC(=O)Nc1cc(S(=O)(=O)N2CCOCC2)ccc1N1CCCC1	i	-56*	?	-18%	6%
COc1ccc(CCNCc2ccc(-c3ccccc3)cc2)cc1OC	i	-90*	?	?	-57%
COc1ccc(N2CCN(Cc3cc4c(cc3Br)OCCO4)CC2)cc1	i	-68*	0%	-19%	-42%
COc1cccc(OC)c1C(=O)NNC(=O)c1cccc(COc2ccc3c(c2)CCC3)c1	i	-7	-2%	5.6µM*	-25%
CCOC(=O)c1ccc(NC(=O)CSc2nccn2Cc2ccc(OC)cc2)cc1	·	·	?	·	-35%
CC(C)C(=O)N1CCN(c2nc(-c3ccccc3)c3c(c2C#N)CCCC3)CC1	i	-57*	?	-34%	-33%
CCc1cccc(-n2c(=O)c3cccnc3n2CC(=O)NCc2ccc(C)cc2)c1	·	·	-21%	·	-1%
O=C(Nc1cccc(-c2cccc(Cl)c2)c1)C1CCN(Cc2ccon2)CC1	?	-61*	?	?	-43%
SMILES	ATXN viability	IL1B secr inh	TGFb inhibitor	ATXN2 expr inh	HepG2 viability
COc1ccccc1C1c2ccc3ccccc3c2Oc2ncn(CCN(C)C)c(=N)c21 (centres undefined)	22µM*	-98*	?	25µM*	16µM*
CCC1CN(CCNC(=O)c2ccnc(Cl)c2)Cc2cc(OC)ccc2O1 (centres undefined)	i	·	·	·	·
CC1(C)CCC2=C(O1)c1ccccc1C(=O)C2=O	·	·	3.2µM*	27µM*	4µM*
O=C(CCS(=O)(=O)c1ccccc1)N(CCCN1CCOCC1)c1nc2ccc(F)cc2s1	·	-82*	?	?	13µM*
Cc1cc(C)nc(NC(=NCc2ccc3c(c2)OCO3)NC(=O)Nc2ccccc2)n1	i	-7	26%	-5%	-43%
O=C1OCCN1C(=O)[C@H]1[C@H](c2ccc(F)cc2)C(c2ccc(F)cc2)=NN1c1ccc(Br)cc1	i	-61*	11µM*	-25%	-48%
Cc1cccc(CNC(=O)C2CCN(S(=O)(=O)c3ccc4c(c3)CCCN4C(=O)C3CCC3)CC2)c1	i	·	?	-8%	6%
COc1ccc(C2=NN(C(=O)c3cccs3)C(c3ccccc3OC)C2)cc1OC (centres undefined)	i	-84*	-6%	3%[11.3 µM]	-2%
CC(C)CCn1c(/C=C/c2ccccc2)nc2ccccc21	?	·	?	-9%	10µM*
CCOc1ccc(-n2nc3ccc(NC(=O)CC)cc3n2)cc1	i	-13	-12%	8%	11%
COc1cccc2sc(N3CCN(C(=O)c4ccc([N+](=O)[O-])o4)CC3)nc12	i	-84*	?	?	-80%
COc1cc2c(cc1OC)-c1cc(Nc3cccc(F)c3)nc(=O)n1CC2	i	-26	2%	-13%	-6%
Oc1ccc(NCc2ccc(OCc3ccccc3Cl)cc2)cc1	·	·	5µM*	?	7.1µM*
CC(=O)N1CCN(c2nnc(-c3ccccc3)c3ccccc23)CC1	i	0	-1%	6%	-1%
N#Cc1cc(C(=O)c2cc(F)ccc2O)cn(-c2nccs2)c1=O	i	23	9%	-24%	-28%
COc1cc(O)c(C(CCN2CCCC(C)C2)c2ccc3c(c2)OCO3)c(OC)c1 (centres undefined)	?	0	?	-7%	-26%
Oc1c(Br)cc(Br)cc1CNc1ccc(F)cc1	i	-86*	?	-24%	-49%
COCc1c(C(=O)NC2CCCCC2)cnn1-c1nccc(-c2cc(C)sc2C)n1	i	·	·	·	·
CCCCCCCC[n+]1cccc(C(=O)N(CC)CC)c1	i	-6	16%	·	13%
CC(NCC(O)c1ccc([N+](=O)[O-])cc1)C12CC3CC(CC(C3)C1)C2 (centres undefined)	i	-85*	9%	2%	-30%
O=C(c1ccc(COc2ccc3ccccc3c2)o1)N1N=C(C(F)F)CC1(O)C(F)F (centres undefined)	i	-1	11µM*	-26%	-108%
Cc1ccc(S(=O)(=O)Cc2nc(-c3ccc(C(=O)NCc4ccccc4)cc3)oc2C)cc1	·	·	?	·	-41%
CCc1cccc(C)c1NC(=O)Cn1c(=O)cc(C(F)(F)F)c2c(C)nn(C)c21	i	·	-12%	10%	0%
COCCCCC(=NOCCN)c1ccc(C(F)(F)F)cc1	i	·	·	?	·
Nc1ncnc2ccccc12	·	·	·	-9%	·
COc1cc(NC(=O)c2cccc3c2C(=O)N(Cc2cccnc2)C3)cc(OC)c1OC	i	-56*	-3%	-7%	-16%
O=C1c2ccccc2NC(c2ccc(OCc3ccccc3)c(OCc3ccccc3)c2)N1Cc1ccco1 (centres undefined)	·	·	2%	·	2%
